From PubChem BioAssay

Assay: binders of probe aFGF2 on microarray, primary screen, stem cell growth factor project, biochemical, small-molecule microarray, fluorescence 635/667 (AID 1067);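 note: measures binding of biotinylated aFGF2 protein to printed compounds on slides; z-score merges feature fluorescence and signal-to-noise across triplicate slides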
Details: higher = more signal

Q: For `C=CCC(OC(C)=O)[C@@H]1[C@@H](N(Cc2cc3ccccc3o2)C(=O)Cc2ccc(OC)cc2)c2cc(OCCCO)ccc2N1C(=O)c1ccc2ccccc2n1` (stereo partly specified), which composite z-score is on record?
A: Its composite z-score is 0.0372.

Q: With `C=C(COC)/C(=C/C[C@@H](OC(C)=O)c1ccccc1OCCO)c1cnc2ccccc2c1` as the compound, how does the composite z-score read?
A: Its composite z-score is -0.0695.

Q: Which composite z-score does the source give for `Cc1ccc(S[C@]2(C(=O)NCC(F)(F)F)CC(=O)N(Cc3ccccc3C(F)(F)F)[C@@H]2c2ccc(CO)cc2)cc1` here?
A: The composite z-score was -0.1.

Q: With `C=CCC(OC(C)=O)[C@@H]1[C@@H](N(Cc2cccc3ccccc23)C(=O)Cc2ccc(OC)cc2)c2cc(OCCCO)ccc2N1C(=O)c1ccc2ccccc2c1` (stereo partly specified) as the compound, how does the composite z-score read?
A: The composite z-score was -0.052.

Q: With `COc1ccc([Si](C)(C)[C@@H]2[C@@H](CC(=O)N(CCO)Cc3ccccc3)O[C@]3(C(=O)N(Cc4ccc(N5C(=O)c6cccc7cccc5c67)cc4)c4ccccc43)[C@H]2C)cc1` as the compound, how does the composite z-score read?
A: The composite z-score was -0.0876.

Q: With `COC(=O)[C@@]1(Cc2ccc(OC)cc2)[C@H]2c3cc(C(=O)N(C)C)[nH]c3C[C@H]2CN1C(=O)c1ccccc1` as the compound, how does the composite z-score read?
A: The composite z-score was 0.0992.

Q: With `CCOc1cc(C(O)C2C=CC3C(=O)N(c4ccccc4)C(=O)C3N2Nc2ccccc2F)ccc1O` (stereo unspecified) as the compound, how does the composite z-score read?
A: The composite z-score was 0.252.

Q: Which composite z-score does the source give for `O=C1O[C@@H](c2ccccc2)[C@@H](c2ccccc2)N2[C@@H](c3ccc(OCCO)cc3)[C@]3(C(=O)Nc4ccc(C#CC5(O)CCCCCC5)cc43)[C@@H](C(=O)O)[C@H]12` here?
A: The composite z-score was -0.0579.

Q: For `COc1ccc(C(=O)Nc2ccc(CN3C(=O)[C@@]4(O[C@@H](CCn5cc(CCO)nn5)[C@H]([Si](C)(C)c5ccc(OC)cc5)[C@H]4C)c4ccccc43)cc2)cc1`, which composite z-score is on record?
A: The composite z-score was -0.0613.

Q: With `O=C1[C@H]2C=C(I)[C@H](C[C@@H]2OCCCCCCO)[C@@]12CO2` as the compound, how does the composite z-score read?
A: Its composite z-score is -0.169.

Q: Which composite z-score does the source give for `CCCC#C[Si](O[C@H](CC)c1cn(Cc2ccccc2)nn1)(C(C)C)C(C)C` here?
A: Its composite z-score is 0.0252.

Q: With `C=CCN1C(=O)[C@@]2(O[C@@H](CCn3cc([C@H](O)c4ccccc4)nn3)[C@H]([Si](C)(C)c3ccc(OC)cc3)[C@H]2C)c2cc(N3C(=O)c4cccc5cccc3c45)ccc21` as the compound, how does the composite z-score read?
A: Its composite z-score is -0.151.

Q: For `O=C1N(Cc2ccccc2)c2ccccc2C[C@@]12COC(c1ccc(OCCCO)cc1)=N2`, which composite z-score is on record?
A: The composite z-score was -0.0592.

Q: With `CC1CC/C=C\[C@H]2OC34C=CCN(c5ccc6ccccc6c5)C(=O)[C@H]3N(C(C)CO)C(=O)[C@@H]4C2C(=O)O1` (stereo partly specified) as the compound, how does the composite z-score read?
A: The composite z-score was -0.178.

Q: For `COc1ccc(C(=O)Nc2cccc(CN3C(=O)[C@]4(O[C@H](CC(=O)N5Cc6ccccc6C[C@H]5CO)[C@@H]([Si](C)(C)c5ccc(OC)cc5)[C@@H]4C)c4ccccc43)c2)cc1`, which composite z-score is on record?
A: The composite z-score was -0.159.

Q: For `COC(=O)c1cccc([C@H]2OC(=CC(=O)OC(C)C)C[C@@H](c3cccc(C(=O)OC)c3)O2)c1`, which composite z-score is on record?
A: The composite z-score was 0.357.

Q: With `COC(=O)[C@@]1(Cc2ccc(F)cc2)[C@H]2c3cc(C(=O)N4CCCC4)n(Cc4cc(F)cc5c4OCOC5)c3C[C@H]2CN1C(=O)c1ccccc1` as the compound, how does the composite z-score read?
A: The composite z-score was 0.13.

Q: For `C=C(CCCC)/C(=C/C[C@@H](OC(C)=O)c1ccc(CO)o1)c1cnc2ccccc2c1`, which composite z-score is on record?
A: Its composite z-score is -0.0744.

Q: For `CC(C)N1C(=O)C[C@@](C(=O)NCCN2CCOCC2)(c2ccc([N+](=O)[O-])cc2)[C@H]1c1ccc(CO)cc1`, which composite z-score is on record?
A: The composite z-score was -0.21.

Q: With `C=C(CCCC)/C(=C/C[C@H](OC(=O)c1ccncc1)c1ccccc1OCCO)c1cc(C(=O)OC)ccc1OC` as the compound, how does the composite z-score read?
A: Its composite z-score is -0.0591.

Q: With `O=C1C[C@@](C(=O)NCc2ccccc2)(c2ccc([N+](=O)[O-])cc2)[C@@H](c2ccc(CO)cc2)N1C1CCCCC1` as the compound, how does the composite z-score read?
A: Its composite z-score is -0.101.

Q: For `CC(C)=C1C(=O)C(c2ccccc2)=C2CN3C(=O)N(CCc4ccccc4)C(=O)[C@]3(C)[C@H]21`, which composite z-score is on record?
A: Its composite z-score is 0.15.

Q: Which composite z-score does the source give for `COCCOC(=O)N1C(=O)[C@@]2(c3cc(C#CCC(C(=O)OC)C(=O)OC)ccc31)[C@H](C(=O)Nc1nc3ccccc3s1)[C@H]1C(=O)O[C@H](c3ccccc3)[C@H](c3ccccc3)N1[C@@H]2c1ccc(OCCO)cc1` here?
A: The composite z-score was 0.224.

Q: Which composite z-score does the source give for `COc1ccc(C(O)C2C=CC3C(=O)N(c4ccccc4)C(=O)C3N2Nc2ccc([N+](=O)[O-])cc2)c2ccccc12` (stereo unspecified) here?
A: The composite z-score was 0.0688.

Q: With `C[N+](C)(C)CCCC[C@@H]1NC(=O)[C@@H]2C[C@H](C(=O)NCc3ccc(F)cc3)[C@H](c3ccc(O)cc3)N2C1=O` as the compound, how does the composite z-score read?
A: Its composite z-score is -0.148.

Q: For `CC(C)OC(=O)CC(=O)CC(O)c1cccc([N+](=O)[O-])c1` (stereo unspecified), which composite z-score is on record?
A: The composite z-score was -0.0028.

Q: With `O=C(NCC(O)CO)[C@@]1(CCS(=O)(=O)c2ccccc2)N=C(c2ccc(OCCCO)cc2)O[C@H]1c1ccccc1` (stereo partly specified) as the compound, how does the composite z-score read?
A: The composite z-score was 0.123.

Q: With `Cc1ccc(C(C)CC(O)C2C=CC3C(=O)N(C)C(=O)C3N2Nc2ccccc2)o1` (stereo unspecified) as the compound, how does the composite z-score read?
A: The composite z-score was 0.0876.

Q: With `CCOC(=O)C[C@H]1[C@H](OC(=O)c2ccccc2-c2ccccc2)[C@@H](NC(=O)c2ccc3ccccc3c2)c2cc(OCCCO)ccc2N1C(=O)Cc1ccc(OC)cc1` as the compound, how does the composite z-score read?
A: Its composite z-score is -0.118.

Q: For `Cc1ccc(S[C@]2(C(=O)NC(C)C)CC(=O)N(C3CCCCC3)[C@@H]2c2ccc(CO)cc2I)cc1`, which composite z-score is on record?
A: The composite z-score was -0.0257.

Q: Which composite z-score does the source give for `N#Cc1ccc(NN2C(C(O)C3CC=CCC3)C=CC3C(=O)N(c4ccccc4)C(=O)C32)cc1` (stereo unspecified) here?
A: The composite z-score was -0.073.

Q: With `Cc1ccc(F)cc1S(=O)(=O)N[C@H]1CCN(Cc2ccc(OC(C)C)cc2)C1` as the compound, how does the composite z-score read?
A: The composite z-score was -0.201.

Q: Which composite z-score does the source give for `C=CCOC(=O)[C@H]1[C@@H]2C(=O)O[C@@H](c3ccccc3)[C@@H](c3ccccc3)N2[C@@H](c2ccc(OCCOC(=O)[C@@H]3C[C@@H]4C(=O)N[C@@H](CCCC[N+](C)(C)C)C(=O)N4[C@@H]3c3ccc(O)cc3)cc2)[C@]12C(=O)Nc1ccc(I)cc12` here?
A: The composite z-score was 0.0559.

Q: For `CCOC(=O)C1=C[C@@H](C(C)(C)C)N(S(=O)(=O)c2ccc(C)cc2)[C@H]1c1ccc(C#N)cc1`, which composite z-score is on record?
A: Its composite z-score is -0.0181.

Q: Which composite z-score does the source give for `CCOC(=O)C[C@H]1[C@H](OC(=O)Cc2ccc3c(c2)OCO3)[C@@H](NC(=O)c2ccc3ccccc3n2)c2cc(OCCCO)ccc2N1C(=O)Cc1ccc(OC)cc1` here?
A: The composite z-score was -0.0785.

Q: Which composite z-score does the source give for `COC(=O)[C@@]1(Cc2ccccc2)[C@H]2c3cc(C(=O)N(C)C)n(Cc4ccc(C(F)(F)F)nc4)c3C[C@H]2CN1C(=O)c1ccccc1` here?
A: Its composite z-score is 0.233.
